Experimental findings from PubChem BioAssay AID1578 (Sanford-Burnham Center for Chemical Genomics, 2009) are described below.

Screen size: about 290,000 compounds; about 3,000 (1%) were called active. Many of the other results were omitted from the sample, so actives are more common in it than they were. Unmarked numbers belong to inactive results. No stated cut-off is given here; in the data, active means inhibition mostly above about 36% (no sharp cut-off); inactive means mostly below about 34%.

A short description of this test: NOD1 signaling inhibitors, primary screen, cell-based, luminescence, uHTS (AID 1578).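 Further: HEK-293T reporter cells stimulated with the NOD1 agonist gamma-tri-DAP.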 Particulars: NOD1-driven NF-kB luciferase reporter cells, at 4 µM, stronger effect = higher value.
Regarding `CCOC(=O)C1=C(C)N=c2s/c(=C\c3ccc(O)c([N+](=O)[O-])c3)c(=O)n2C1c1ccccc1OC` (stereo not drawn), the inhibition is 8.4%. Then `CN(CCOC(=O)c1ccco1)Cc1ccccc1`, with 3.9%; and `NC1=NC(=O)/C(=C/c2cn(CCC(=O)O)nc2-c2ccc(Cl)cc2)S1`, with -34.5%; and `COc1cc(/C=C2\C(=O)NN(c3ccccc3)C2=O)cc([N+](=O)[O-])c1O`, with -38.3%.

On to `Cc1ccc(N2CC(C(=O)N3CCCc4ccccc43)CC2=O)cc1` (stereo not drawn), for which the inhibition is -10.4%.

Take `CS(=O)(=O)c1ccc2nc(NC(=O)c3cccc(Cl)c3)sc2c1`: the inhibition was -1.3%. Then `Cc1cnc(NC(=O)c2sc3ccccc3c2Cl)s1`, with 105% (active). Regarding `CC(=O)c1ccc(NC(=O)CCc2nnc3ccc(N4CCC5(CC4)OCCO5)nn23)cc1`, the inhibition is -15.6%. As for `COc1ccc(-c2nnc(Nc3nc4c(OC)cccc4s3)o2)cc1`, the inhibition was -20.8%. In the case of `CCCCCCCCCCCCCCCC[n+]1cccc2ccccc21` it was 37.4%. With `CC(C)Cn1c(SCC(=O)N2CCCc3ccccc32)nc2ccccc2c1=O`, the inhibition is -2.1%. Turning to `COc1ccc(-c2cc(=O)oc3cc(OC(=O)C4CCCCC4)ccc23)cc1`, the inhibition is 87.8% (active). For `Cc1nn(-c2ccccc2)c(C)c1NC(=O)COc1ccc(C#N)cc1`, the inhibition was -20.8%.

Take `CN(C(=O)COc1ccc(Cl)cc1)c1nnc(C23CC4CC(CC(C4)C2)C3)s1`: the inhibition was 4.5%. In the case of `O=C(O)c1cccc(COc2ccccc2Cl)c1` it was 97.2%; in that of `CC(=O)N[C@@H](C)c1nc2ccccc2n1CCCN1CCN(c2nc(-c3ccc(C)cc3)cs2)CC1`, -3.9%. In the case of `CCC(C)C(=O)Nc1cc(C(=O)OC)ccc1C(=O)OC` (stereo not drawn) it was -11.8%; in that of `O=C(c1ccccc1)C1CCN(c2ncccc2[N+](=O)[O-])CC1`, -8.7%. With `COc1cc(/C=C(\C#N)C(=O)N2CCOCC2)ccc1OCc1ccccc1`, the inhibition is -23.3%. In the case of `CC(C)c1[nH]c(=O)c(C#N)c2c1COC(C)(C)C2` it was -18.6%. Then `CCOC(=O)NNC1CC(=O)N(c2ccccc2)C1=O` (stereo not drawn), with -12%; and `CSc1nncc(-c2ccc(F)cc2)n1`, with 12.5%; and `CC(=O)NCc1ccc(C(=O)CCl)s1`, with 88.3% (active). Then `Cc1c(C(=O)N2CCN(c3ccccn3)CC2)sc2ncnc(N3CCOCC3)c12`, with -12.5%; and `COc1ccccc1OCCCCN1CCC(C)CC1`, with -6.9%; and `CCOc1ccc(OCC)c(N=c2oc3c(C)ncc(CO)c3cc2C(N)=O)c1`, with 23.3%.

Turning to `CC(C)(C)c1ccc(CN2C3=NCCCN3c3ccccc32)cc1`, the inhibition was 112% (active). In the case of `Cc1cc(/C=C2\Sc3ccccc3N2C)cc(C)[n+]1CC1CCCO1` (stereo not drawn), the inhibition is 56.7% (active).

Turning to `Cc1c(CCOC(=O)c2cccc([N+](=O)[O-])c2)sc[n+]1CC(=O)c1ccccc1`, the inhibition was -44.5%. In the case of `CCC(=O)Nc1c2c(nn1-c1ccc(OC)cc1)CSC2` it was -5.8%. Then `Cc1cccc(C)c1NS(=O)(=O)c1ccc2c(c1)C(=O)c1ccccc1C2=O`, with -19.6%. In the case of `CCCNC(=O)c1ccc(S(=O)(=O)c2ccc(OC)cc2)c([N+](=O)[O-])c1` it was 63.9% (active); in that of `CC(=O)Nc1ccc(NC(=O)c2cc(=O)c3cc(C)c(C)cc3o2)cc1`, -7.3%; in that of `CC(c1ccccc1)N1CCn2c(nc3cc(NC(=O)c4cccs4)ccc32)C1` (stereo not drawn), 0.3%.

Consider `COc1cc2c(cc1OC)CN(C(=O)CSc1nc(C)cc(C)c1C#N)CC2`, for which the inhibition is 54.2% (active). In the case of `CCC(=O)Nc1nc2ccc3sc(C)nc3c2s1` it was 17.2%; in that of `Cc1cc(C)n(-c2nc3c(c(=O)[nH]c(=O)n3C)n2C(C)C)n1`, 5.7%; in that of `N#C/C(=C\C=C\c1ccccc1[N+](=O)[O-])C(=O)NCc1ccccc1`, 97.3% (active).

Consider `COc1ccc(-c2[nH]c(-c3ccc(Cl)cc3)nc2SCC(=O)Nc2nccs2)cc1`, for which the inhibition was -3.8%.

On to `CCn1ncc(Br)c1C(=O)Nc1sc2c(c1C(N)=O)CCC2`, for which the inhibition is 77.1% (active). Turning to `CC1(C)C2C(Cl)(Cl)C2(C)c2ccccc2N1C=O` (stereo not drawn), the inhibition was -3.3%. For `COCCNC(=O)C(c1ccc(OC)cc1)N(Cc1ccco1)C(=O)CCC(=O)Nc1ccccn1` (stereo not drawn), the inhibition was 19.2%. Then `CCCCOc1ccc(CN2CCSCC2)cc1`, with -28.4%; and `O=C(Nc1cccnc1)Nc1ccccc1Cl`, with -8.9%. As for `COc1ccccc1CC(=O)NC1CC1`, the inhibition was -10.2%. On to `Cc1ccccc1-n1c(=O)cc(N2CCN(Cc3ccccc3)CC2)[nH]c1=O`, for which the inhibition was -4.3%.

Regarding `COc1ccc(C(CC(=O)O)NC(=O)C2CCCCC2)cc1` (stereo not drawn), the inhibition is 19.1%. As to `CCN(CC)S(=O)(=O)c1cccc(C(=O)N[C@H](C(=O)OCC(=O)Nc2ccccc2)C(C)C)c1`, the inhibition was -24.7%.

By inhibition is commonly meant the change of the read-out against control, counted positive when it falls.
